# According to the antibiotic and cytotoxicity screens of Wong et al. (2023):
# The campaign covered roughly 39,000 compounds. About 3,300 (8.5%) were called active. Only a selection was taken, and actives are over-represented in it overall.
# Test system: HepG2
# Test: cytotoxicity call (relative viability < 0.9)
# Conditions: 10 µM
row,SMILES,cytotoxicity call
1,C[C@@H]1CN([C@@H](C)CO)C(=O)Cc2cc(NS(=O)(=O)c3cn(C)cn3)ccc2O[C@H]1CN(C)S(=O)(=O)c1ccc(Cl)cc1,inactive
2,C[C@@H]1CN([C@H](C)CO)C(=O)c2cccc(NC(=O)Nc3ccc4c(c3)OCO4)c2O[C@H]1CN(C)Cc1ccc(Cl)c(Cl)c1,inactive
3,O=C(NCCO[N+](=O)[O-])c1cccnc1 [listing 2 of 2 here],active
4,C[C@H]1CN([C@@H](C)CO)S(=O)(=O)c2ccc(C3=CCCCC3)cc2O[C@@H]1CN(C)C(=O)C1CCOCC1,inactive
5,Cc1ccc(S(=O)(=O)N2C[C@@H](O)COC[C@H]3O[C@H](CC(=O)NCc4ccc(C(F)(F)F)cc4)CC[C@@H]32)cc1,inactive
6,COCC(=O)Nc1ccc2c(c1)CC(=O)N2,inactive
7,C[C@H]1CCCCO[C@H](CN(C)C(=O)Nc2ccc(C(F)(F)F)cc2)[C@@H](C)CN([C@@H](C)CO)C(=O)c2cc(NS(=O)(=O)c3cn(C)cn3)ccc2O1,inactive
8,C[C@@H]1CN([C@H](C)CO)C(=O)c2cc(NC(=O)C3CCCCC3)ccc2O[C@@H](C)CCCCO[C@@H]1CN(C)CC1CCCCC1,active
9,CCS(=O)(=O)Nc1ccc2c(c1)C(=O)N(C)C[C@H](OC)[C@H](C)CN(CCC(F)(F)F)[C@@H](C)CO2,inactive
10,O=C(NCCO[N+](=O)[O-])c1cccnc1 [listing 1 of 2 here],inactive
11,CNC[C@@H]1Oc2ccc(NC(=O)Cn3cnnn3)cc2C(=O)N([C@@H](C)CO)C[C@H]1C,inactive
12,COc1ccccc1Nc1nc(-c2ccc(Cl)cc2)cs1,inactive
13,C[C@@H]1CCCCO[C@H](CN(C)CC2CC2)[C@@H](C)CN([C@H](C)CO)C(=O)c2cc(NC(=O)Nc3ccc4c(c3)OCO4)ccc2O1,inactive
14,C[C@H](CO)N1C[C@H](C)[C@H](CN(C)Cc2ccc(C(=O)Nc3ccccc3N)cc2)Oc2ccc(NS(=O)(=O)c3ccc(Cl)cc3)cc2C1=O,inactive
15,O=C(C[C@@H]1CC[C@H](NC(=O)CN2CCOCC2)[C@H](CO)O1)NCCc1ccncc1,inactive
16,CN(C)CCCNC(=O)C[C@@H]1CC[C@H]2[C@@H](COc3ccc(NS(C)(=O)=O)cc3C(=O)N2C)O1,inactive
17,C[C@@H]1CN([C@@H](C)CO)C(=O)c2cc(NC(=O)Nc3ccc4c(c3)OCO4)ccc2O[C@@H](C)CCCCO[C@@H]1CN(C)CC1CCCCC1,inactive
18,O=C(NN1CCCCC1)c1nn(-c2ccc(Cl)cc2Cl)c(-c2ccc(C#Cc3ccc(C(F)(F)F)cc3)s2)c1CNS(=O)(=O)N1CCCC1,inactive
19,OC[C@H]1O[C@@H](n2cnc3c(N[C@@H]4CCOC4)ncnc32)[C@H](O)[C@@H]1O,inactive
20,C[C@@H]1CCCCO[C@H](CN(C)S(C)(=O)=O)[C@@H](C)CN([C@H](C)CO)C(=O)c2cc(NC(=O)Nc3cccc4ccccc34)ccc2O1,inactive

row,SMILES,cytotoxicity call
1,C[C@H]1CN([C@@H](C)CO)C(=O)CCCn2nncc2CO[C@H]1CN(C)S(=O)(=O)c1ccc(-n2cccn2)cc1,inactive
2,C[C@@H]1CCCCO[C@H](CN(C)Cc2ccc(C(F)(F)F)cc2)[C@H](C)CN([C@@H](C)CO)C(=O)c2cc(NC(=O)Nc3ccc4c(c3)OCO4)ccc2O1,active
3,C[C@@H]1CN([C@@H](C)CO)C(=O)c2c(c3ccccc3n2C)-c2ccccc2CO[C@H]1CN(C)Cc1cccc(C(F)(F)F)c1,inactive
4,COc1ccc(S(=O)(=O)Nc2ccc3c(c2)C(=O)N([C@H](C)CO)C[C@@H](C)[C@@H](CN(C)Cc2ccc(Cl)c(Cl)c2)OCCCC[C@H](C)O3)cc1,inactive
5,C[C@@H]1CN([C@H](C)CO)C(=O)c2cccc(NC(=O)Nc3ccc4c(c3)OCO4)c2O[C@@H]1CN(C)Cc1ccc(Oc2ccccc2)cc1,inactive
6,C[C@H]1CCCCO[C@H](CN(C)Cc2ccncc2)[C@@H](C)CN([C@@H](C)CO)C(=O)c2cc(NC(=O)Nc3cccc4ccccc34)ccc2O1,inactive
7,C[C@@H]1CN([C@@H](C)CO)C(=O)c2cccc(NC(=O)Nc3ccc4c(c3)OCO4)c2O[C@H]1CN(C)Cc1ccc(Cl)c(Cl)c1,inactive
8,C=CCN1C(=O)[C@@]2(O[C@@H](CCO)[C@H]([Si](C)(C)c3ccc(OC)cc3)[C@H]2C)c2cc(N3C(=O)c4cccc5cccc3c45)ccc21,active
9,Cl.OC(CCN1CCCC1)(c1ccccc1)C1CCCCC1 (stereo not drawn),active
10,O=C(C[C@H]1CC[C@@H]2[C@H](COC[C@H](O)CN2S(=O)(=O)c2cccc(F)c2)O1)NCc1ccncn1,inactive
11,CNC[C@@H]1OCCCC[C@@H](C)Oc2ccc(NC(=O)c3ccncc3)cc2C(=O)N([C@H](C)CO)C[C@@H]1C,inactive
12,C[C@@H]1CCCCO[C@H](CN(C)C(=O)Nc2ccc(C(F)(F)F)cc2)[C@@H](C)CN([C@@H](C)CO)C(=O)c2cc(NS(=O)(=O)c3ccc(Cl)cc3)ccc2O1,inactive
13,Cc1ccc(S(=O)(=O)Nc2ccc3c(c2)C(=O)N([C@H](C)CO)C[C@H](C)[C@H](CN(C)S(=O)(=O)c2ccc(F)cc2)OCCCC[C@H](C)O3)cc1,inactive
14,C[C@H](CO)N1C[C@H](C)[C@@H](CN(C)C(=O)Nc2ccc3c(c2)OCO3)OCCCC[C@H](C)Oc2ccc(NS(=O)(=O)c3ccc(Cl)cc3)cc2C1=O,inactive
15,C[C@H](CO)N1C[C@H](C)[C@@H](CN(C)C(=O)c2ccccc2)OCCCC[C@H](C)Oc2ccc(NS(=O)(=O)c3cccs3)cc2C1=O,inactive
16,C[C@@H]1CCCCO[C@@H](CN(C)S(=O)(=O)c2ccc(Cl)cc2)[C@@H](C)CN([C@H](C)CO)C(=O)c2cc(NS(=O)(=O)c3ccc(Cl)cc3)ccc2O1,inactive
17,C[C@@H]1CN([C@H](C)CO)C(=O)c2cc(NC(=O)C3CC3)ccc2O[C@H]1CN(C)C(=O)Nc1ccc2c(c1)OCO2,inactive
18,COc1ccc(S(=O)(=O)Nc2cccc3c2O[C@@H](CN(C)S(=O)(=O)c2cn(C)cn2)[C@H](C)CN([C@@H](C)CO)C3=O)cc1,inactive
19,COc1ccc(CN(C)C[C@H]2OCCCC[C@@H](C)Oc3ccc(NS(=O)(=O)c4c(C)noc4C)cc3C(=O)N([C@H](C)CO)C[C@H]2C)cc1,inactive
20,Cc1ccc(S(=O)(=O)N(C)C[C@H]2OCCCC[C@H](C)Oc3ccc(NC(=O)Nc4cccc5ccccc45)cc3C(=O)N([C@H](C)CO)C[C@H]2C)cc1,inactive
